{"source": "the supplement of paper PMC11219838", "note": "A number with no mark means an inactive call.", "data": [{"test_system": "Meloidogyne hapla J2", "assay": "proportion of mobile M. hapla J2 relative to DMSO control (fraction of DMSO control); higher = more viable, less nematicidal, active = 0.7 or less", "settings": "60 µM; 5 days; temperature: 20 °C", "method_in_brief": "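Compound was pinned to 60 µM final (0.6% v/v DMSO) into 96-well wells, each holding about 25 M. hapla J2 in distilled water. Plates were sealed and shaken for 5 days at 20 °C and 200 rpm, then given 2 µL 1 M NaOH per well. Microscopic mobility scores were normalised to the mean of the plate's own DMSO wells, eight per plate, with two biological replicates averaged.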", "values": [{"compound": "Cc1cc(OCc2nc(-c3ccccn3)no2)cc(C)c1Cl", "proportion of mobile M. hapla J2": 1.05}, {"compound": "Brc1cccc(-c2nc(-c3cccnc3)no2)c1", "proportion of mobile M. hapla J2": 1.01}, {"compound": "CCc1ccc(OCc2nc(-c3ccc(C)cc3)no2)cc1", "proportion of mobile M. hapla J2": 1.04}]}, {"test_system": "Caenorhabditis elegans dauer (daf-2(e1370))", "assay": "proportion of mobile C. elegans dauer larvae relative to DMSO control (fraction of DMSO control); higher = more viable, less nematicidal, active = 0.63 or less; extreme values may be limits of the assay", "settings": "60 µM; 5 days; temperature: 20 °C", "method_in_brief": "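The proportion of mobile worms, relative to DMSO wells, was scored by dissection microscope and averaged over two biological replicates. Worms were C. elegans dauers, about 20 per well in liquid NGM in 96-well plates, generated from synchronized larvae on MYOB plates with E. coli OP50 at 25 °C for 48 h. They were treated with compound pinned to 60 µM final (0.6% v/v DMSO) and kept in sealed plates shaken at 200 rpm for 5 days at 20 °C.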", "values": [{"compound": "O=C(Nc1ccc(-c2noc(-c3ccc(F)cc3)n2)cc1)c1ccc(Br)o1", "proportion of mobile C. elegans dauer larvae": 1}, {"compound": "Cc1ccc(-c2nc(-c3ccc(C(F)(F)F)cc3)no2)cc1", "proportion of mobile C. elegans dauer larvae": "0.5 (active)"}, {"compound": "Cc1cc(OCc2nc(-c3ccccn3)no2)ccc1Br", "proportion of mobile C. elegans dauer larvae": 1}, {"compound": "CCOC(=O)c1c(NC(=O)CSc2nnc(-c3ccc(Cl)cc3)o2)sc(C)c1C", "proportion of mobile C. elegans dauer larvae": 1}, {"compound": "O=C(CSc1nnc(-c2ccccc2)o1)NC1CC2CCC1C2", "note": "(centres undefined)", "proportion of mobile C. elegans dauer larvae": 1}, {"compound": "Fc1ccc(-c2noc(-c3ccc(Br)cc3)n2)cc1", "proportion of mobile C. elegans dauer larvae": 1}, {"compound": "COc1ccccc1-c1nc(-c2ccc(Cl)cc2)no1", "proportion of mobile C. elegans dauer larvae": 1}, {"compound": "CCc1ccc(C(=O)Nc2ccccc2-c2nc(-c3ccncc3)no2)cc1", "proportion of mobile C. elegans dauer larvae": 1}, {"compound": "COc1ccc(-c2nnc(SCC(=O)Nc3ccc(Cl)c(Br)c3)o2)cc1", "proportion of mobile C. elegans dauer larvae": 1}, {"compound": "Cc1ccccc1OCc1nc(-c2ccc(NC(=O)c3ccc(Br)o3)cc2)no1", "proportion of mobile C. elegans dauer larvae": 1}, {"compound": "O=C(Nc1ccccc1-c1nc(-c2cccnc2)no1)c1ccccc1Cl", "proportion of mobile C. elegans dauer larvae": 1}, {"compound": "COc1ccc(-c2noc(CSc3ccc(C)cc3)n2)cc1", "proportion of mobile C. elegans dauer larvae": 1}, {"compound": "COc1ccccc1NC(=O)CSc1nnc(-c2ccc(Cl)cc2)o1", "proportion of mobile C. elegans dauer larvae": 1}, {"compound": "CCOc1ccc(-c2nc(-c3ccccc3)no2)cc1", "proportion of mobile C. elegans dauer larvae": 1}, {"compound": "FC(F)(F)c1cccc(-c2noc(-c3ccccc3Cl)n2)c1", "proportion of mobile C. elegans dauer larvae": 1}, {"compound": "CC(C)c1ccc(NC(=O)CSc2nnc(-c3ccc(Br)cc3)o2)cc1", "proportion of mobile C. elegans dauer larvae": 1}, {"compound": "Cc1ccc(-c2noc(COc3ccc(Br)cc3)n2)cc1", "proportion of mobile C. elegans dauer larvae": 1}, {"compound": "Cc1nnc(CSc2nnc(-c3ccc(Cl)cc3)o2)o1", "proportion of mobile C. elegans dauer larvae": 1}, {"compound": "Cc1c(C(=O)CSc2nnc(-c3ccccc3)o2)c2ccccc2n1C", "proportion of mobile C. elegans dauer larvae": 1}, {"compound": "COc1ccc(-c2noc(-c3ccc(C)cc3Cl)n2)cc1", "proportion of mobile C. elegans dauer larvae": 1}, {"compound": "CCc1ccc(NC(=O)CSc2nnc(-c3ccco3)o2)cc1", "proportion of mobile C. elegans dauer larvae": 1}, {"compound": "O=C(CSc1nnc(-c2ccc(Br)cc2)o1)Nc1ccc2ccccc2c1", "proportion of mobile C. elegans dauer larvae": 1}, {"compound": "COc1ccc(OC(C)c2nc(-c3ccccn3)no2)cc1", "note": "(centres undefined)", "proportion of mobile C. elegans dauer larvae": 1}, {"compound": "Cc1ccc(-c2nc(-c3ccncc3)no2)c(Cl)c1", "proportion of mobile C. elegans dauer larvae": 1}, {"compound": "COC(=O)c1ccc(CSc2nnc(-c3ccc(OC)cc3)o2)cc1", "proportion of mobile C. elegans dauer larvae": 1}, {"compound": "CCNC(=O)c1ccccc1-c1nc(-c2ccc(F)cc2)no1", "proportion of mobile C. elegans dauer larvae": 1}, {"compound": "N#Cc1ccccc1NC(=O)CSc1nnc(-c2ccccc2)o1", "proportion of mobile C. elegans dauer larvae": 1}, {"compound": "CCSc1nnc(-c2ccc(Cl)cc2Cl)o1", "proportion of mobile C. elegans dauer larvae": "0 (active)"}, {"compound": "Cc1cc(OC(C)c2nc(-c3cccnc3)no2)ccc1Cl", "note": "(centres undefined)", "proportion of mobile C. elegans dauer larvae": 1}, {"compound": "N#Cc1ccc(CSc2nnc(-c3ccco3)o2)cc1", "proportion of mobile C. elegans dauer larvae": 1}, {"compound": "O=C(CSc1nnc(-c2ccccc2Cl)o1)Nc1ccccn1", "proportion of mobile C. elegans dauer larvae": 1}, {"compound": "O=C(CSc1nnc(-c2ccc(Cl)cc2)o1)NCc1ccccc1", "proportion of mobile C. elegans dauer larvae": 1}, {"compound": "Cc1ccc(OC(C)c2nc(-c3ccc4c(c3)OCO4)no2)cc1C", "note": "(centres undefined)", "proportion of mobile C. elegans dauer larvae": 1}, {"compound": "COc1ccc(C(=O)CSc2nnc(-c3cccc(Br)c3)o2)cc1", "proportion of mobile C. elegans dauer larvae": 1}, {"compound": "COc1cccc(-c2noc(COc3ccc(C)cc3C)n2)c1", "proportion of mobile C. elegans dauer larvae": 1}, {"compound": "Cc1cc(OCc2nc(-c3ccccn3)no2)cc(C)c1Cl", "proportion of mobile C. elegans dauer larvae": 1}, {"compound": "Brc1cccc(-c2nc(-c3cccnc3)no2)c1", "proportion of mobile C. elegans dauer larvae": 1}, {"compound": "CCc1ccc(OCc2nc(-c3ccc(C)cc3)no2)cc1", "proportion of mobile C. elegans dauer larvae": 1}]}, {"test_system": "Ditylenchus dipsaci", "assay": "proportion of mobile D. dipsaci (mixed stage) relative to DMSO control (fraction of DMSO control); higher = more viable, less nematicidal, active = 0.86 or less; extreme values may be limits of the assay", "settings": "60 µM; 5 days; temperature: 20 °C", "method_in_brief": "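Mobility values are relative to DMSO controls and are averages of two biological replicates. For each well of a 96-well plate, about 20 D. dipsaci worms, grown on pea plants in Gamborg B-5 agar and funnel-extracted into water, were dispensed in distilled water. Plates received pinned compound at 60 µM final with 0.6% v/v DMSO and were sealed and shaken at 200 rpm for 5 days at 20 °C before 2 µL 1 M NaOH was added and mobile worms were scored by microscope.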", "values": [{"compound": "O=C(Nc1ccc(-c2noc(-c3ccc(F)cc3)n2)cc1)c1ccc(Br)o1", "proportion of mobile D. dipsaci": 1}, {"compound": "Cc1ccc(-c2nc(-c3ccc(C(F)(F)F)cc3)no2)cc1", "proportion of mobile D. dipsaci": 1}, {"compound": "Cc1cc(OCc2nc(-c3ccccn3)no2)ccc1Br", "proportion of mobile D. dipsaci": 1}, {"compound": "CCOC(=O)c1c(NC(=O)CSc2nnc(-c3ccc(Cl)cc3)o2)sc(C)c1C", "proportion of mobile D. dipsaci": 1}, {"compound": "O=C(CSc1nnc(-c2ccccc2)o1)NC1CC2CCC1C2", "note": "(centres undefined)", "proportion of mobile D. dipsaci": 1}, {"compound": "Fc1ccc(-c2noc(-c3ccc(Br)cc3)n2)cc1", "proportion of mobile D. dipsaci": 1}, {"compound": "COc1ccccc1-c1nc(-c2ccc(Cl)cc2)no1", "proportion of mobile D. dipsaci": 1}, {"compound": "CCc1ccc(C(=O)Nc2ccccc2-c2nc(-c3ccncc3)no2)cc1", "proportion of mobile D. dipsaci": 1}, {"compound": "COc1ccc(-c2nnc(SCC(=O)Nc3ccc(Cl)c(Br)c3)o2)cc1", "proportion of mobile D. dipsaci": 1}, {"compound": "Cc1ccccc1OCc1nc(-c2ccc(NC(=O)c3ccc(Br)o3)cc2)no1", "proportion of mobile D. dipsaci": 1}, {"compound": "O=C(Nc1ccccc1-c1nc(-c2cccnc2)no1)c1ccccc1Cl", "proportion of mobile D. dipsaci": 1}, {"compound": "COc1ccc(-c2noc(CSc3ccc(C)cc3)n2)cc1", "proportion of mobile D. dipsaci": 1}, {"compound": "COc1ccccc1NC(=O)CSc1nnc(-c2ccc(Cl)cc2)o1", "proportion of mobile D. dipsaci": 1}, {"compound": "CCOc1ccc(-c2nc(-c3ccccc3)no2)cc1", "proportion of mobile D. dipsaci": 1}, {"compound": "FC(F)(F)c1cccc(-c2noc(-c3ccccc3Cl)n2)c1", "proportion of mobile D. dipsaci": 1}, {"compound": "CC(C)c1ccc(NC(=O)CSc2nnc(-c3ccc(Br)cc3)o2)cc1", "proportion of mobile D. dipsaci": 1}, {"compound": "Cc1ccc(-c2noc(COc3ccc(Br)cc3)n2)cc1", "proportion of mobile D. dipsaci": 1}, {"compound": "Cc1nnc(CSc2nnc(-c3ccc(Cl)cc3)o2)o1", "proportion of mobile D. dipsaci": 1}, {"compound": "Cc1c(C(=O)CSc2nnc(-c3ccccc3)o2)c2ccccc2n1C", "proportion of mobile D. dipsaci": 1}, {"compound": "COc1ccc(-c2noc(-c3ccc(C)cc3Cl)n2)cc1", "proportion of mobile D. dipsaci": 1}, {"compound": "CCc1ccc(NC(=O)CSc2nnc(-c3ccco3)o2)cc1", "proportion of mobile D. dipsaci": 1}, {"compound": "O=C(CSc1nnc(-c2ccc(Br)cc2)o1)Nc1ccc2ccccc2c1", "proportion of mobile D. dipsaci": 1}, {"compound": "COc1ccc(OC(C)c2nc(-c3ccccn3)no2)cc1", "note": "(centres undefined)", "proportion of mobile D. dipsaci": 1}, {"compound": "Cc1ccc(-c2nc(-c3ccncc3)no2)c(Cl)c1", "proportion of mobile D. dipsaci": 1}, {"compound": "COC(=O)c1ccc(CSc2nnc(-c3ccc(OC)cc3)o2)cc1", "proportion of mobile D. dipsaci": 1}, {"compound": "CCNC(=O)c1ccccc1-c1nc(-c2ccc(F)cc2)no1", "proportion of mobile D. dipsaci": 1}, {"compound": "N#Cc1ccccc1NC(=O)CSc1nnc(-c2ccccc2)o1", "proportion of mobile D. dipsaci": 1}, {"compound": "CCSc1nnc(-c2ccc(Cl)cc2Cl)o1", "proportion of mobile D. dipsaci": "0.739 (active)"}, {"compound": "Cc1cc(OC(C)c2nc(-c3cccnc3)no2)ccc1Cl", "note": "(centres undefined)", "proportion of mobile D. dipsaci": 1}, {"compound": "N#Cc1ccc(CSc2nnc(-c3ccco3)o2)cc1", "proportion of mobile D. dipsaci": 1}, {"compound": "O=C(CSc1nnc(-c2ccccc2Cl)o1)Nc1ccccn1", "proportion of mobile D. dipsaci": 1}, {"compound": "O=C(CSc1nnc(-c2ccc(Cl)cc2)o1)NCc1ccccc1", "proportion of mobile D. dipsaci": 1}, {"compound": "Cc1ccc(OC(C)c2nc(-c3ccc4c(c3)OCO4)no2)cc1C", "note": "(centres undefined)", "proportion of mobile D. dipsaci": 1}, {"compound": "COc1ccc(C(=O)CSc2nnc(-c3cccc(Br)c3)o2)cc1", "proportion of mobile D. dipsaci": 1}, {"compound": "COc1cccc(-c2noc(COc3ccc(C)cc3C)n2)c1", "proportion of mobile D. dipsaci": 1}, {"compound": "Cc1cc(OCc2nc(-c3ccccn3)no2)cc(C)c1Cl", "proportion of mobile D. dipsaci": 1}, {"compound": "Brc1cccc(-c2nc(-c3cccnc3)no2)c1", "proportion of mobile D. dipsaci": 1}, {"compound": "CCc1ccc(OCc2nc(-c3ccc(C)cc3)no2)cc1", "proportion of mobile D. dipsaci": 1}]}]}
